Screening data (PubChem BioAssay)
D3 ag = D3 dopamine receptor (human) agonism. max activation, %. AID 652048. 410,000 compounds, 0.58% hits. D3R DiscoveRx beta-arrestin cells, luminescence, 90 min; in the data active means max activation above about 30%; further: 0% is about no effect
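Agonist mode: compounds and dopamine controls were applied to plated cells for 90 min at 37 degrees C after an overnight attachment at 1500 cells/well. Luminescent read-out followed 30 - 60 minutes at room temperature with DiscoveRx detection reagent.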
BRCA1 expr act = increases BRCA1 expression; MCF7-BRCA1-FFLuc reporter, luminescence, 48 h; response scale: scaled: vehicle 0%, 10 µM genistein 100%; Potency, µM (doses to about 46.1 µM), for the others: top-dose activation, hits mostly activators; 380,000 compounds, 1.1% hits; AID 624202; further: potency means the concentration at half of the fitted maximal effect; nearly all actives have a fitted effect of over 80% in size
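48 h compound treatment of MCF7-BRCA1-FFLuc cells (phenol-red free MEM, 37 °C), then 15 min with luciferase substrate and luminescence imaging.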
B2AR arrestin = recruits beta-arrestin to the human beta2-adrenergic receptor | P07550 | Potency, µM (titrated, usually from 46.1 µM), for the others: at the highest dose activation, most hits filed as activators | 330,000 compounds, 0.02% hits | beta-arrestin recruitment to beta2AR, cell-based reporter;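 further: potency means the concentration at half of the fitted maximal effect; 0% = DMSO controls and full agonism = EC100 isoproterenol or metaproterenol; nearly all actives have a fitted effect of over 65% in size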
D3 antag = D3 dopamine receptor (human) antagonism; P35462; D3R cells, DiscoveRx beta-arrestin luminescence, antagonist mode; stronger effect = lower value; max response, negative = inhibition, %; 360,000 compounds, 2.5% hits; in the data active means max response below about -50%; inconclusive means no clear call, values can overlap the other calls; further: on the % scale 0 is the no-effect control and ±100 the full control effect
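Cells plated overnight at 1500 cells/well, then exposed to library compounds with dopamine controls for 90 minutes at 37 degrees C. DiscoveRx reagent added for 30–60 minutes at room temperature; luminescence read, quantitative HTS format.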
PTHR1 ag = agonists of human PTHR1 parathyroid hormone receptor. HEK293 GP2 PTHR1 cells, GloSensor cAMP luminescence, 1 h. Potency, µM (top dose mostly 115 µM), inactives show at the highest dose activation, usual class: activators. 410,000 compounds, 0.075% hits. AID 743266; further: potency means the concentration at half of the fitted maximal effect; nearly all actives have a fitted effect of over 55% in size
Target sequence (Q03431 whole entry, looked up): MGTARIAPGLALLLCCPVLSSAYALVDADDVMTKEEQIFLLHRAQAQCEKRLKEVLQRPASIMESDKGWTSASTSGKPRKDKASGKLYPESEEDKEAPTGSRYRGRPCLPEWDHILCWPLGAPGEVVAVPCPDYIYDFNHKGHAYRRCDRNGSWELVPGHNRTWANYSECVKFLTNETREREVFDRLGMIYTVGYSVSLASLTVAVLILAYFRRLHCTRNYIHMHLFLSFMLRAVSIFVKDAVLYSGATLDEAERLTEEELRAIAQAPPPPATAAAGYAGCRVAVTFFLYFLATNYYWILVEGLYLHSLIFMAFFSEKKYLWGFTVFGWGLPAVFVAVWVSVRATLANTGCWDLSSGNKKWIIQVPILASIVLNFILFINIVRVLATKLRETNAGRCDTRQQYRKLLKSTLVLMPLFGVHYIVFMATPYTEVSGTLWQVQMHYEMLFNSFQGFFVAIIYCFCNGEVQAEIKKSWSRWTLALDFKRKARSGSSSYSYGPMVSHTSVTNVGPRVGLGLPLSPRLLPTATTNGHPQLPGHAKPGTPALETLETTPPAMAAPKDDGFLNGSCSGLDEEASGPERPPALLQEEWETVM
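HEK-293-derived GP2 cells expressing PTHR1 and a GloSensor cAMP reporter, 3,000/well, plated overnight, given luciferin plus IBMX (each 0.5 mM as added) for 1 h at 37 °C, then compound for 1 h at 37 °C. Luminescence was read after 15 min at room temperature.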
RGS4 inhibitor = blocks human RGS4-accelerated GTP hydrolysis. Potency, µM (highest dose often 114 µM), inactives show top-dose activity change, negative = inhibition, actives largely listed as inhibitors. Transcreener GDP fluorescence polarization, RGS4-accelerated GTP hydrolysis. 390,000 compounds, 0.039% hits; further: potency means the concentration at half of the fitted maximal effect; on the % scale 0 is the no-effect control and ±100 the full control effect; nearly all actives have a fitted effect of over 75% in size
Target sequence (P49798 whole entry, looked up): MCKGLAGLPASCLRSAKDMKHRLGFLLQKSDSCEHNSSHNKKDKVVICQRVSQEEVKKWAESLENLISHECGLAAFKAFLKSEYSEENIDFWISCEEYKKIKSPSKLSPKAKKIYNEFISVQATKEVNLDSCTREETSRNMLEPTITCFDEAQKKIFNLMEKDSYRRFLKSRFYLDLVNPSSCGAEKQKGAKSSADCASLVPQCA
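MLSMR compounds (23 nl, pin-transferred) preincubated 10 min at room temperature with a 500nM (2x) first reagent, then RGS4 at 900nM (2x) plus Transcreener GDP mix added; fluorescence polarization (620/688 nm) read before and after 90 min at 30 °C.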
* marks the source's active call; other numbers are inactive results; i = inactive; ? = inconclusive; . = not tested or not shown; [ ] = another dose, or the depositor's remark. This is a sample that favours compounds with a hit; in the whole collection about 3.7% have one here. Unless noted, the call rests on the fitted dose curve; in most records, active means well fitted curve in the direction sought with a large enough effect; inconclusive means small, poorly fitted or top-dose-only effect, or another doubt; inactive means no such curve, though single readings can be large; an effect the other way counts as inactive or inconclusive.

SMILES | D3 ag | BRCA1 expr act | B2AR arrestin | D3 antag | PTHR1 ag | RGS4 inhibitor
Cc1ccc(NC(=O)Cc2ccc(-c3ccccc3)cc2)nc1 | -13.8 | -3.0% | -0.9% | -11.6 | -26.7% | -42.6%
CC(C)(c1ccccc1)c1ccc(OCCCNCCO)cc1 | -2.7 | -9.3% | -0.1% | -75.4* | i | -15.0%[11.4 µM]
CC(=O)N1CCc2cc(C(=O)CN3CCN(c4ccccc4F)CC3)ccc21 | -0.5 | 2.5% | 0.4% | -65.4* | -7.7% | -24.0%
O=C(NC1CC2CCCC(C1)N2Cc1ccccc1)c1cccc(F)c1 (stereo not drawn) | -18.5 | 9.6% | 0.1% | -105.5* | i | 39.9%
C[C@@H]1CN([C@H](C)CO)C(=O)CCCn2nncc2CO[C@H]1CN(C)S(=O)(=O)c1ccc(Oc2ccccc2)cc1 | -6.3 | -46.9% | . | ? | -4.4% | .
COc1ccc(CCNC(=O)C2=CCN(S(=O)(=O)c3ccc(F)cc3)CC2)cc1OC | -0.5 | 9.4% | -0.1% | -10.4 | i | 28.5%
COCCn1c(C)cc(C(=O)COC(=O)c2cncc(Br)c2)c1C | -4.3 | ? | -0.6% | -10.4 | -26.1% | -5.1%
COC(=O)c1cccc(NC(=O)CSc2nc(=O)cc(N)n2-c2ccccc2)c1 | -1.9 | 0.3% | -1.1% | -50.7* | i | 6.4%
COc1ccc2nc(/N=C(\N)NC(=O)C(C)(C)C)nc(C)c2c1 | 1.6 | 11.2µM* | 0.2% | -17.9 | -3.3%[57.5 µM] | 27.6%
CN(N=O)c1ccc(/C=C/c2ccnc3ccccc23)cc1 | . | 45.9% | . | . | . | .
CCc1cc(C(=O)NNC(=S)NC2CCCCC2)cs1 | -21.3 | 46.8% | -0.7% | -13.1 | i | -16.3%
CSC1=NC2(CCN(C(=O)NC3CCCCC3)CC2)N=C1c1ccc(C)c(C)c1 | -2.2 | . | . | . | -14.4% | -7.0%
CCc1ccccc1NS(=O)(=O)c1ccc2c(c1)CC(=O)N2 | -4.3 | 0.1% | . | . | -9.2% | 9.5%
COc1ccc(S(=O)(=O)N2CCOCC2)cc1NC(=O)CCCSc1ccccc1 | -2.4 | -4.8% | . | 22.9 | -12.9% | .
O=C1/C(=C\c2ccco2)SC(=S)N1Cc1ccccc1 | -2.6 | -64.8% | -0.5% | ? | -3.1%[57.5 µM] | -29.0%
CCC(CNc1cc(OC)cc2cccnc12)NC1CCCCC1 (stereo not drawn) | -16.1 | -50.4% | -0.2% | -56.8* | i | -31.6%
Cc1cc(C(=O)COC(=O)c2ccc(O)cc2)c(C)n1CC(F)(F)F | -1.3 | 7.94µM* | -0.6% | -9.4 | -40.1% | 1.3%
COc1cc(/C=C/C(=O)N2C(=O)c3cccc(N)c3C2=O)cc(OC)c1OC | -9.7 | -38.1% | -0.7% | -82.0* | -34.2% | 0.7%
COc1ccc(C(=O)N/N=C/c2sc(N3CCOCC3)nc2-c2ccccc2)cc1OC | 4.4 | 10.1% | -0.2% | 18.1 | -6.1% | -21.2%
O=C(COc1ccccc1Cl)Nc1ccc(OCc2cc(=O)n3ccsc3n2)cc1 | 6.6 | -4.6% | . | . | -24.4% | 25.0%
COc1cccc2cc(CC(=O)c3ccc(C)cc3C)c(=O)oc12 | 6.2 | 11.2µM* | -0.4% | 17.5 | -21.3% | -2.6%
Cc1csc2nc(-c3cccc(NC(=O)c4ccc(S(N)(=O)=O)cc4)c3)cn12 | -11.7 | 20.0% | . | . | i | 6.2%
Cc1ccc(CN2CCSc3ccc(C(=O)NC4CCN(Cc5ccccc5)CC4)cc32)cc1 | -19.2 | -37.5% | 0.1% | -82.5* | i | -1.1%
O=C(Cn1cc(COc2ccccc2[N+](=O)[O-])nn1)c1ccc(O)cc1 | 37.1* | 18.2% | . | -8.8 | i | -39.6%
COc1ccc2[nH]c3c(c2c1)CCN1C(=O)C(CC(=O)NCCN2CCOCC2)C[C@H](C(=O)N2CCCCC2)[C@@]31CCc1ccccc1 (stereo partly drawn) | 30.3* | 15.1% | -0.5% | -9.2 | -0.5% | -20.3%
SMILES | D3 ag | BRCA1 expr act | B2AR arrestin | D3 antag | PTHR1 ag | RGS4 inhibitor
COc1ccc(C(CNC(=O)C(C)Oc2ccc(Br)cc2)N2CCOCC2)cc1 (stereo not drawn) | -28.3 | -7.1% | 0.2% | -69.4* | -14.9% | -7.4%
C=C(CN(C)C)C(=O)c1ccc(OC2OC(COC(C)=O)C(OC(C)=O)C(OC(C)=O)C2OC(C)=O)cc1 (stereo not drawn) | -16.0 | -87.0% | . | -81.8* | -60.7% | ?
O=C(Oc1c(-c2ccccc2)c(=O)n2c3c(cccc13)CC2)c1ccc(Cl)cc1 | 13.2 | -2.5% | -0.2% | 33.8 | -1.1% | 8.9%
Cc1ccc(-n2c(SCC(=O)N3CCOCC3)nnc2-c2ccncc2)cc1 | 6.8 | -28.4% | -1.0% | -75.8* | -3.0%[57.5 µM] | 17.2%
Cn1c(=O)c2c(ncn2CC(=O)OCC(=O)NNC(=O)c2ccc(Cl)cc2)n(C)c1=O | -23.8 | -14.1% | 1.9% | -124.0* | i | -33.2%
COc1ccccc1NC(=O)Nc1nc(C(N)CCc2ccccc2)cs1 (stereo not drawn) | -17.5 | 0.0% | . | -96.0* | i | .
COc1ccccc1NS(=O)(=O)c1cccc(C(=O)NCC(C)(C)N2CCOCC2)c1 | -0.4 | -3.6% | 0.4% | 4.8 | -0.3% | -9.4%
Cc1nn(-c2ccc(N3CCOCC3)nn2)c(C)c1CCC(=O)NCc1ccc(OC(C)C)cc1 | 5.0 | 0.0% | . | . | -15.1% | -13.8%
O=C(N[C@@H]1CCC(=O)N(CC[C@H](Sc2ccccc2)c2ccccc2)CC1)OCc1ccccc1 | -49.5 | -14.8% | 0.0% | -91.6* | i | 2.2%
Cn1cccc1C(=O)C(=O)Nc1cc(Cl)cc(Cl)c1 | 1.0 | 57.4% | -0.1% | 4.0 | i | -74.8%[11.4 µM]
S=C(Nc1ccc2[nH]ccc2c1)NC1CCCCC1 | 3.0 | ? | 0.0% | -20.5 | i | 25.8%
CCN(CC(=O)Nc1cc(S(=O)(=O)N2CCOCC2)ccc1C)Cc1ccccc1 | -5.4 | -28.6% | -1.0% | 2.0 | -32.9% | 20.0%
COc1cccc(C(O)c2nc(-c3cnn(C)c3)cs2)c1 (stereo not drawn) | -4.8 | -9.4% | . | -1.4 | -15.7% | .
Cc1ccccc1N=C(NOCc1ccc(Cl)cc1Cl)c1nonc1N | -27.6 | -29.0% | 0.3% | -84.7* | i | 4.1%
Cc1[nH]n2c(=O)c3c(nc2c1-c1ccc(Cl)cc1)CCC3 | -12.6 | -41.1% | -0.2% | -86.6* | i | -9.6%
Nc1cccc2cc(-c3ccccc3)oc12 | -3.3 | ? | -0.2% | 12.0 | -30.5% | 8.0%
O=[N+]([O-])c1c(Nc2ccccn2)cc(Cl)c2nonc12 | -15.8 | -82.4% | 3.8% | -85.8* | -96.6% | ?
Cc1cccc(NS(=O)(=O)c2ccc3oc(=O)c4ncn(C)c4c3c2)c1C | 42.2* | . | . | . | ? | 23.5%
COCc1c(C(=O)N2CCN(c3ccccc3C)CC2)oc2ccccc12 | -12.0 | -20.6% | 0.0% | 0.0 | i | -36.9%
CC(=O)N1CCc2cc(C(=O)CN3CCN(c4ccccn4)CC3)ccc21 | 67.9* | 7.2% | -0.5% | -3.8 | -10.2% | -4.6%
Cc1ccc(C)c(OCCCN2CCNCC2)c1 | -1.2 | 12.3% | 3.4% | 1.6 | -12.3% | 24.0%
CCCCCCSc1cc(-c2nc3cc(C)ccn3c2NC2CCCCC2)ccc1OC | 11.6 | -9.4% | 0.2% | 0.0 | -80.0% | 1.9%
CCC(=O)C1CCCN(C(=O)c2ccc3nc(-c4cccc(OC)c4)oc3c2)C1 (stereo not drawn) | 6.2 | 98.1% | 2.2% | 4.5 | i | -9.7%
Cc1ccc(NC(=O)CCc2c(C)nn(-c3ccc(N4CCCCC4)nn3)c2C)cc1 | -0.3 | 3.98µM* | 0.5% | 13.8 | -37.1% | -17.9%[11.4 µM]
